The list is not random: actives were taken first. Their share in the collection is about 2.8%.
Pol eta inh: DNA polymerase eta (human) inhibition; Q9Y253; recombinant Pol eta, fluorescent DNA replication assay; Potency, µM (titrated, usually from 114 µM), inactives show top-dose activity change, negative = inhibition, hits mostly inhibitors; hit rate 1.2% among 390,000; further: potency means the concentration at half of the fitted maximal effect; on the % scale 0 is the no-effect control and ±100 the full control effect
Target sequence (Q9Y253 whole entry, looked up): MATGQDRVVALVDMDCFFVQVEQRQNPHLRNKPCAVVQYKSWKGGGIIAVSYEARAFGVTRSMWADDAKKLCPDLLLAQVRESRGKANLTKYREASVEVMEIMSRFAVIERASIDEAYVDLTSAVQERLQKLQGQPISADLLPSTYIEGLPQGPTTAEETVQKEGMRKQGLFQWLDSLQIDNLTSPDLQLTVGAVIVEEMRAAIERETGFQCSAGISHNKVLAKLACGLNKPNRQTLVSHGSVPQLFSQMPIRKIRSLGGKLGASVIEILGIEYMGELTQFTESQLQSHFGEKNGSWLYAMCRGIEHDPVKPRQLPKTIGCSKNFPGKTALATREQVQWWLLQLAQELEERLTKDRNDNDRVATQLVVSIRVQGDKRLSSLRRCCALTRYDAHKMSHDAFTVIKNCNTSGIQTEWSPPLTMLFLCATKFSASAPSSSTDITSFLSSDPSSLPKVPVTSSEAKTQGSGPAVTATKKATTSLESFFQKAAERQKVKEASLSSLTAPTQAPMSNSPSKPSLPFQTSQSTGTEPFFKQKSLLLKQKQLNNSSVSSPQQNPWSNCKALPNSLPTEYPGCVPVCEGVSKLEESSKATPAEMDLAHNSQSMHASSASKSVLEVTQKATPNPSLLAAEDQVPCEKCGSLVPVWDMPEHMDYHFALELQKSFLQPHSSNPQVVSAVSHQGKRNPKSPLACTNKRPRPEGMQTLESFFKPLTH
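Pol eta at 10 nM preincubated with compounds 15 min at room temperature; reaction started with fluorescent substrate (50 nM final) and read kinetically at 0 and 10 min.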
PI5P4Ka inh: PI5P4K alpha (human) kinase inhibition. hit rate 1.2% among 330,000. P48426. PI5P4Kalpha enzyme, ADP-Glo luminescence, 60 min; active compounds read low. max response, %; active means max response of -50% or lower; inconclusive means between -30% and -50%; inactive means -30% or higher; further: value at the top dose of about 77 µM; on the % scale 0 is the no-effect control and ±100 the full control effect
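Controls without substrate or without enzyme flank wells where PI5P4Kalpha converts substrate using 5 microM ATP (final). Incubation lasts 60 minutes at room temperature; ADP formed is read by ADP-Glo luminescence.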
POLK inh: inhibitors of human DNA polymerase kappa. Q9UBT6. purified Pol kappa, fluorescent DNA synthesis assay, 10 min. Potency, µM (highest dose often 107 µM), without a hit: at the highest dose activity, negative = inhibition, usual class: inhibitors. hit rate 0.53% among 400,000. AID 588579; further: potency means the concentration at half of the fitted maximal effect; on the % scale 0 is the no-effect control and ±100 the full control effect
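Here, compound and 10 nM enzyme are combined for 15 min at room temperature; adding 50 nM substrate (final) starts DNA synthesis, tracked by fluorescence at 0 and 10 min against buffer-only wells.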
FEN1 inhibitor: blocks human flap endonuclease 1; hit rate 0.35% among 390,000; Recombinant FEN1 flap cleavage, fluorescence, 15 min; Potency, µM (titrated, usually from 114 µM), for the others: at the highest dose activity change, negative = inhibition, usual class: inhibitors; P39748; AID 588795; further: potency means the concentration at half of the fitted maximal effect; on the % scale 0 is the no-effect control and ±100 the full control effect; nearly all actives have a fitted effect of over 65% in size
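Quantitative HTS format: each compound was titrated, incubated with 10 nM nuclease for 15 min at room temperature, then challenged with flap substrate at 50 nM final. Signal change over 15 min gave concentration–effect curves.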
Pol beta inh: blocks human DNA polymerase beta activity. hit rate 1.3% among 340,000. Pol beta primer extension/strand displacement, fluorescence kinetic. Potency, µM (titrated, usually from 114 µM), for the others: at the highest dose activity change, negative = inhibition, usual class: inhibitors. P06746; further: potency means the concentration at half of the fitted maximal effect; on the % scale 0 is the no-effect control and ±100 the full control effect
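Enzyme-only controls used 10 nM Pol beta; buffer lacking enzyme served as negative control. Compound preincubated 15 min, then 50 nM substrate added; 0 and 10 min reads at room temperature.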
POLI inh: inhibitors of human DNA polymerase iota; hit rate 1% among 390,000; Potency, µM (series often up to 115 µM), without a hit: at the highest dose activity, negative = inhibition, most hits filed as inhibitors; AID 588590; Pol iota fluorescent replication assay, 10 min; Q9UNA4; further: potency means the concentration at half of the fitted maximal effect
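Fluorescent replication assay read twice, at 0 min and 10 min after adding 50 nM (final) substrate. Enzyme (10 nM) and compounds were first incubated 15 min at room temperature; enzyme-free buffer wells were negative controls.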
* hit, by the source's call; ? = inconclusive; · = not tested or not shown; [ ] = another dose, or the depositor's remark. Unless noted, the call rests on the fitted dose curve; in most records, active means well fitted curve in the direction sought with a large enough effect; inconclusive means small, poorly fitted or top-dose-only effect, or another doubt; inactive means no such curve, though single readings can be large; an effect the other way counts as inactive or inconclusive.

SMILES	Pol eta inh	PI5P4Ka inh	POLK inh	FEN1 inhibitor	Pol beta inh	POLI inh
CNC[C@H]1Oc2cc(Br)ccc2S(=O)(=O)N([C@@H](C)CO)C[C@@H]1C	-8.7%	-9.9	·	·	·	·
COc1ccc(/C=C/C(=O)NCC2COc3ccccc3O2)cc1OC (stereo unspecified)	-12.4%	0.3	-3.9%	2.2%	-26.6%	55.5%
CCn1cnc2sc(-c3ccccc3)cc2c1=O	0.9%	0.0	1.5%	0.7%	0.5%	-1.6%
COc1cc(/C=C(\C#N)C(=O)Nc2cc(C(F)(F)F)ccc2Cl)ccc1OCC(=O)Nc1cccc(C(F)(F)F)c1	-8.8%	3.8	?	-14.8%	-0.5%	-5.1%
O=C(CSc1nnc(-c2ccco2)c(-c2ccco2)n1)c1ccccc1	35.5µM*	?	79.4µM*	?	-4.6%	17.8µM*
CN(C(=O)Cn1ncc2c1-c1ccccc1OC2)c1ccc(Br)cc1	-12.4%	·	-6.2%	-7.4%	18.0%	7.0%
CCOc1cc([N+](=O)[O-])cc(/C=C2/NC(=O)N(Cc3ccccc3F)C2=O)c1O	50.1µM*	-77.2*	?	-25.9%	?	?
Nc1nnc(-c2cc3c(ccc4ccccc43)oc2=O)s1	·	·	·	·	22.4µM*	·
COc1cc2c(NC3CCN(C(C)C)CC3)nc(N3CCCN(C)CC3)nc2cc1OCCCN(C)C	·	·	-17.1%	31.6µM*	·	?
Cc1cc(SCC(=O)c2cccc([N+](=O)[O-])c2)nc(=O)[nH]1	20µM*	-58.1*	79.4µM*	?	-25.0%	?
NC(=S)n1[nH]c(-c2ccc([N+](=O)[O-])cc2)c(N=Nc2ccc(Cl)cc2)c1=O	?	?	?	?	?	20µM*
CCOC(=O)c1c(C)[nH]c(=S)c(C#N)c1-c1ccc(Cl)cc1	-21.3%	-16.0	-26.9%	-0.5%	1.8%	79.4µM*
CCOC(=O)COc1ccc(CC)cc1C(=O)c1ccn2nc(-c3ccc(C)cc3)cc2n1	-10.8%	·	1.0%	7.6%	-15.3%	-0.9%
CCNC(=O)NC(=O)COC(=O)c1ccccc1SCC(=O)NC(=O)NCC	4.7%	-62.9*	-9.9%	2.7%	-6.6%	?
Cc1ccc(C(=O)NCC(=O)OCC(=O)c2c(N)n(C)c(=O)n(C)c2=O)s1	?	?	-6.3%	5.6%	35.5µM*	?
Cc1ccc(NC(=O)CCn2cnc3cc(C)c(C)cc32)cc1	-16.5%	·	12.8%	7.1%	-6.2%	23.7%
C=CC1=C(C)C2=NC1=CC1=NC(=CC3=NC(=CC4=NC(=C2)C(C)=C4CCC(=O)O)C(CCC(=O)O)=C3C)C(C=C)=C1C.[Zn]	·	·	3.55µM*	·	·	·
CC[C@H]1C(O)C[C@H]2CCN3C(=O)CCC[C@H]1[C@H]23 (stereo partly specified)	-16.4%	-0.6	-6.6%	0.0%	·	25.9%
Cc1ccc(C)c(Nc2nn3c(=O)c4ccc(C(=O)NCc5cccs5)cc4nc3s2)c1	?	·	4.0%[60.1 µM]	-25.8%	11.2µM*	-10.3%
NNC(=O)c1cc2ccccc2cc1O	-16.8%	-52.4*	-19.3%	-2.8%	19.4%	-7.5%
O=c1c2ccccc2oc2cc(O)c(C3COCC(CO)C(O)C(O)C3O)c(O)c12 (stereo unspecified)	·	·	2.51µM*	·	·	·
C=CCOC(=O)C1=C[C@H](c2ccc(C(F)(F)F)cc2)C[C@H](OCCCCO)O1	-3.2%	-6.0	-11.8%	-19.8%	·	-15.0%
COC1=CCC2([N+](=O)[O-])CN(CCO)CC1([N+](=O)[O-])C2 (stereo unspecified)	-9.5%	2.7	-13.6%	7.7%	0.199µM*	4.0%
COc1ccc(CNc2ncnc3sccc23)cc1	-20.0%	-3.3	8.2%	-3.1%	-3.3%	54.2%
Cc1cc2oc3ccc(NCCCN4CCOCC4)cc3c(=O)c2cc1C	-6.3%	-0.7	-1.0%	-23.2%	·	3.9%
COc1cc2c(NC3CCN(C)CC3)nc(N3CCCN(C)CC3)nc2cc1OCCCN1CCCCC1	·	·	-27.2%	22.4µM*	·	?
COc1ccc(C(=O)Nc2c(N)nc(SCC(=O)Nc3ccc(NC(C)=O)cc3)[nH]c2=O)cc1	?	1.8	?	-2.7%	35.5µM*	79.4µM*
Cc1ccc(S(=O)(=O)Nc2cc(=O)[nH]c(SCC(=O)Nc3cccc(C)c3)n2)cc1	1.4%	-12.2	?	-11.8%	-2.4%	50.1µM*
